Inconclusive results are not listed. Entries that show only a call come without a potency. The source made the active and inactive calls. Calls come from the whole dose curve; as a rule, active = well fitted activation curve with a large enough effect; inconclusive = small, poorly fitted or top-dose-only effect; inactive = no such curve, though single readings can be large or run the other way.
Test: qHTS Assay for Identifying a Potential Treatment of Ataxia-Telangiectasia: Hit Validation;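 note: phospho-KAP1 level by AlphaLISA as a proxy for ATM-like kinase activity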
Conditions: Ataxia-telangiectasia cell-based hit validation qHTS, in ATM-null A-T patient fibroblasts; series mostly up to 76.9 µM
How it was run: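 KAP-1 phosphorylation was read by AlphaLISA as a measure of ATM-like activity in ATM-null F2112 fibroblasts. Compounds spanned up to 76.7 uM final, with 60 min exposure at 37C and a 6 hr detection incubation at 25C.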
Potency is the fitted concentration of half-maximal effect.

Compound	Potency
Clc1cccc(Cl)c1CSc1nnc(-c2ccncc2)s1	inactive
O=c1c2cc(Br)ccc2nc(-c2ccccc2)n1O	inactive
COc1ccc(C(=O)/C=C/C(=O)N(CC(=O)NC2CCCCC2)Cc2ccccc2)c(O)c1	14.6 µM (active)
Cc1ccc(OCC(=O)N(Cc2cccs2)C2CCS(=O)(=O)C2)cc1C (configuration not stated)	inactive
CC12CCC(C(=O)NNc3ccc([N+](=O)[O-])cc3)(OC1=O)C2(C)C (configuration not stated)	inactive
CCc1oc(C(=O)OC)cc1CSC(=N)N	inactive
CCOC(=O)c1ccc(-n2c(C)nc3ccc(Br)cc3c2=O)cc1	inactive
CCOc1ccc(C(=O)NC(=S)Nc2cccnc2)cc1[N+](=O)[O-]	inactive
CC(C)C1CC(CCN)(c2ccccc2)CCO1 (configuration not stated)	inactive
COc1ccc(NC(=O)C2CC2)cc1OC1CCCC1	inactive
N#C/C(=C/c1ccc(F)cc1)C(N)=S	inactive
O=c1c(-c2ccc(Cl)cc2)c[nH]n1-c1ccccc1	inactive
OC(COC(c1ccc(F)cc1)c1ccc(F)cc1)CN1CCCC1 (configuration not stated)	inactive
COc1ccc(-n2c(=S)[nH]c3ccccc3c2=S)cc1	inactive
CCc1ccc(NC(=O)N[C@H](C(=O)O)C(C)CC)cc1 (some centres not stated)	inactive
CCC(C)Nc1nc(N)c([N+](=O)[O-])c(NCCO)n1 (configuration not stated)	inactive
COc1ccc2c(c1)c(N=NC(N)=S)c(O)n2CC(=O)c1ccccc1	inactive
COc1ccc(C(=O)N2CCCC2(C#N)c2ccccc2)cc1[N+](=O)[O-] (configuration not stated)	inactive
CC(NC(=O)COC(=O)/C=C/c1ccc(Cl)cc1)c1ccccc1 (configuration not stated)	inactive

Compound	Potency
CN(C)C(=O)c1nc2ccc(Cl)cn2c1CNCc1cccc(OC(F)(F)F)c1	inactive
FC(F)(F)c1cccc(OCC2CNC(=S)O2)c1 (configuration not stated)	inactive
COC1=C(N)C(=O)c2nc(-c3nc(C(=O)O)c(C)c(-c4ccc(OC)c(OC)c4O)c3N)ccc2C1=O	inactive
Cc1ccc(NC(=O)Nc2cccnc2)cc1NC(=O)Nc1cccnc1	inactive
COC(=O)N/N=C/c1ccccc1OCCOc1ccc(OC)cc1	inactive
Cc1ccc(C(C)C)c(OCCN2CCc3ccccc3C2)c1	32.8 µM (active)
CCCc1ccc(S(=O)(=O)Nc2ccc(C)c(NS(C)(=O)=O)c2)cc1	inactive
COC(=O)Cn1ccc2cc(S(=O)(=O)N3CCCCC3)ccc21	inactive
O=C(c1ccc(F)cc1)N1CCC(c2ccccc2)C1 (configuration not stated)	inactive
CC(C)(CN1CCN(c2ccccc2)CC1)NS(=O)(=O)c1ccccc1	inactive
Cn1c(=O)oc2cc(S(=O)(=O)N3CCc4ccccc43)ccc21	inactive
CN(Cc1ccccc1)C(=O)c1cccc(N2C(=O)C3CC=CCC3C2=O)c1 (configuration not stated)	inactive
CC(C)CNS(=O)(=O)c1cc(C(=O)O)c(Cl)cc1Cl	inactive
COc1ccccc1NC(=O)C1CCCN(S(=O)(=O)c2ccc(-n3cnnn3)cc2)C1 (configuration not stated)	inactive
CCOC(=O)NC(C(Cl)(Cl)Cl)S(=O)(=O)c1ccccc1 (configuration not stated)	41.2 µM (active)
CCn1nc(C)c(CNC(=O)c2cc(COc3ccc(F)cc3Cl)on2)c1C	inactive
CCC(=O)NC1=C(Cl)C(=O)C(NC(=O)CC)=C(Cl)C1=O	inactive
O=C(C[n+]1ccc2c(c1)nnn2-c1ccccc1)c1ccc(Cl)cc1	inactive

Reference: PubChem BioAssay AID493192 (National Center for Advancing Translational Sciences (NCATS), 2011)
